Data as given in PubChem BioAssay (NCI).
The panel holds about 83,000 compounds, 20% with a hit somewhere; the sample as a whole holds those more often.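 Single-concentration screen, 48 h exposure, 96-well plates. Endpoint: percent growth. Below 10 = active.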 Values without a mark were called inactive. Calls of active or inactive are those of the source.

The molecules below were run on SW-620 colon (assay: NCI-60 one-dose screen, 48 h (100 = growth as untreated, 0 = no growth, -100 = all killed)). Conditions: 10 µM unless noted.
Description: Growth inhibition of the SW-620 human tumor cell line is measured as a screen for anti-cancer activity. Cells are grown in 96 well plates and exposed to the test compound for 48 hours. Compounds are tested at a single concentration, which is 10^-5 M for most compounds. The reported endpoint is percent growth (GI% or GIPRCNT), where numbers from 0 - 100% represent growth inhibition, and numbers from -100% - 0 represent cell death. For example, a value of 40 represents 60% growth inhibition. A value of 0 means no net growth occurred over the course of the experiment. A value of -40 indicates 40% of cells at the beginning of the experiment died by the end of the experiment. A value of -100 means all cells are dead at the end of the experiment.
NCI-60 Human Tumor Cell Lines Screen was performed using the standard one-dose NCI protocol, which is described in more detail at https://dtp.cancer.gov/discovery_development/nci-60/default.htm.
Compounds with GIPRCNT values below 10 were considered active. Activity score was based on GIPRCNT using the following formula: […]
Score is 0 for GIPRCNT values of 100 or above, 50 for GIPRCNT values of 0, and 100 for GIPRCNT values of -100.
Molecule Cc1nn(-c2ccccc2)c2c1N=c1s/c(=C\c3ccc(C(F)(F)F)cc3)c(=O)n1CN2 has a growth of 75.7%.
Molecule Cc1nc(/N=C(\N)NC(=O)Nc2cccc(Cl)c2)sc1C has a growth of 38.2%.
With Cc1c(C(=O)NCCCc2ccccc2)sc2ncc(-c3ccc(Br)cc3)n12 the growth was 105%.
Molecule CNC(=O)c1cc(-n2ccc3cc(NC(=O)c4ccc(N5CCOCC5)c(C(F)(F)F)c4)ccc32)ccn1 has a growth of 75.9%.
With Cc1ccc2nc(NC(=O)CSc3nc(Cl)c(C#N)c(-c4ccccc4)n3)sc2c1 the growth was 103%.
CCOC(=O)c1cn2ncnc(Oc3ccc(NC(=O)NCCN(C)C)c(Cl)c3)c2c1C was tested, and the growth was 31.5%.
Molecule CCCCCCCCCCCCCCCCCCOc1ccccc1CC(=O)OCC[N+](CC)(CC)CC has a growth of 21.6%.
With O=C(CCN1C(=O)/C(=C/c2ccc(O)cc2)SC1=S)Nc1ccc(Cl)cc1 the growth was 101%.
Work on O=c1c2cc(F)ccc2sc2c(NCCN3CCOCC3)nc3ccccc3c12 yielded a growth of 42.4%.
c1ccc2cc(C[n+]3ccn(CCCCCCCCCCCCn4cc[n+](Cc5ccc6ccccc6c5)c4)c3)ccc2c1 was tested, and the growth was -55.7% (active).
In the case of O=c1ccn(Cc2cn(-c3c4ccccc4nc4ccccc34)nn2)c(=O)[nH]1, the growth is reported as 93%.
CN(C)c1ccc2nc3ccc(=[N+](C)C)c([N+](=O)[O-])c-3sc2c1 showed a growth of 24.4%.
With O=C1c2cccc3cccc(c23)C(=O)N1Nc1nc(N2CCOCC2)nc(N2CCN(c3ccccc3)CC2)n1 the growth was 32.6%.
Cc1nn(-c2ccccc2)c(-n2ccnc2)c1/C=N/Nc1nc(-c2ccc(Cl)c(Cl)c2)cs1 showed a growth of 30.6%.
Cc1nc2ccccc2c(/C=C/c2ccc(Cl)cc2)c1C(=O)/C=C/c1cccs1 showed a growth of 72.4%.
For CCOC(=O)C1=C(N)Oc2c(sc3c(C)cccc23)C1c1ccc(OC)cc1 (stereo not given), the growth was 20.3%.
In the case of c1ccc2c(-c3nc(-c4c[nH]c5ccncc45)cs3)c[nH]c2c1, the growth is reported as -63% (active).
Work on CC(=O)CC[C@H]1C(=O)N[C@@H](C(C)C)C(=O)N[C@@H](Cc2cc(O)cc(F)c2)C(=O)N2CCC[C@H](N2)C(=O)O[C@H](/C(C)=C/C=C/C(=O)OC(C)(C)C)C/C=C/C=C/[C@H](O)[C@H](C)[C@H]1O yielded a growth of 25.4%.
O=C(N/N=C/[C@H](O)[C@@H](O)[C@@H](O)[C@H](O)CO)c1ccc(NC(=O)c2cccnc2)cc1 showed a growth of 108%.
In the case of Cc1ccc(-c2nc(N3CCN(CC(=O)Nc4ccc(Cl)cc4)CC3)c3ccccc3n2)cc1, the growth is reported as 97.5%.
Molecule Cc1nc(NC(=O)COc2ccc(/C=C3\Cc4ccc(Cl)cc4C3=O)cc2)sc1C has a growth of 107%.
With COc1cc2cc(Oc3ccc(NC(=O)Nc4ccc(Cl)c(C(F)(F)F)c4)cc3)c(C)nc2cc1OCCN1CCOCC1 the growth was 15.1%.
For Nc1nc(-c2cccc3ccccc23)cc2ccccc12, the growth was 19.4%.
In the case of CNC(C)[C@H]1CCC2C3CCC4C[C@@H](N(C)C(=O)c5ccccc5)CC[C@]4(C)C3CC[C@@]21C (stereo not given in full), the growth is reported as -21.7% (active).
For COc1ccc(-c2nc3sc(-c4ccc(Cl)cc4)cn3n2)cc1, the growth was 59.6%.
In the case of CC1=C(SCCC(=O)OC(C[Se]C2=C(C)C(=O)c3ccccc3C2=O)C(=O)NC(C)(C)C)C(=O)c2ccccc2C1=O (stereo not given), the growth is reported as -80% (active).
Molecule Cc1nn(-c2ccccc2)c(-n2ccnc2)c1/C=N/Nc1nc(-c2ccc(F)cc2)cs1 has a growth of 88.4%.
For Cc1ccc(S(=O)(=O)N/N=C/C2(c3ccccc3)CC2)cc1, the growth was 97.1%.
COc1ccc2c(c1)/C(=C/c1sc(=S)n(Cc3ccco3)c1O)C=N2 showed a growth of 28.1%.
COc1ccc(-c2csc(NC(=O)N3CCN(c4cc5c(cc4F)c(=O)c(C(=O)O)cn5C4CC4)CC3)n2)cc1 was tested, and the growth was 15.7%.
COc1c(C2CC(=O)Nc3c2c(C)nn3-c2nc3ccccc3[nH]2)cc2c(c1OC)OCO2 (stereo not given) showed a growth of 36.4%.
O=CN1N=C(c2ccc(Nc3ccnc4cc(Cl)ccc34)cc2)CC1c1ccccc1 (stereo not given) showed a growth of 31.8%.
With O=C(CSc1nc2ccccc2[nH]1)Nc1cccc(Cl)c1 the growth was 95.7%.
CC(=O)OC[C@H]1OC(Sc2sc(C(=O)c3ccc(Br)cc3)c(N)c2-c2nc3ccccc3s2)[C@H](OC(C)=O)[C@@H](OC(C)=O)[C@H]1OC(C)=O (stereo not given in full) was tested, and the growth was 104%.
N/C(=N\c1nc2ccccc2s1)NC(=O)Nc1cccc2ccccc12 gave a growth of 19.7%.
For [O-][n+]1c2ccccc2[n+]([O-])c2c3ccccc3[nH]c21, the growth was 45.4%.
CNc1nc2c(s1)C(c1cc(F)ccc1F)CC(=O)N2 (stereo not given) was tested, and the growth was 30.9%.
Cc1ccc(-c2nc(N3CCN(CC(=O)Nc4ccc(Cl)c(C(F)(F)F)c4)CC3)c3ccccc3n2)cc1 showed a growth of 91.7%.
With N#Cc1ccc(NC(=O)c2sc3nc4c(cc3c2N)C(=O)CCC4)cc1 the growth was 98.1%.
For CC(=O)CC(c1ccccc1)c1c(C)[nH]c2ccccc12 (stereo not given), the growth was 92.1%.
